In the library only some 6% were active in any assay of this set; here they are far more common.
DRD3 antagonist – blocks the human D3 dopamine receptor | max response, negative = inhibition, % | AID 652054 | D3R cells, DiscoveRx beta-arrestin luminescence, antagonist mode; stronger effect = lower value | P35462 | actives 2.5% (n = 360,000); in the data active means max response below about -50%; inconclusive means no clear call, values can overlap the other calls; further: on the % scale 0 is the no-effect control and ±100 the full control effect
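Cells plated overnight at 1500 cells/well, then exposed to library compounds with dopamine controls for 90 minutes at 37 degrees C. DiscoveRx reagent added for 30–60 minutes at room temperature; luminescence read, quantitative HTS format.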
D3 ag – D3 dopamine receptor (human) agonism; D3R DiscoveRx beta-arrestin cells, luminescence, 90 min; max activation, %; AID 652048; actives 0.58% (n = 410,000); in the data active means max activation above about 30%; further: 0% is about no effect
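Agonist-mode cell screen: cells plated at 1500/well and incubated overnight at 37 °C, then exposed to library compounds for 90 min at 37 °C. Detection reagent was added for 30–60 min at room temperature, and luminescence was read.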
D1 antagonist – blocks dopamine activation of the human D1 receptor. P21728. HEK293 TREx D1 cells, calcium flux, dopamine EC80; stronger effect = lower value. activity change, negative = inhibition, % at 10 µM. actives 3.2% (n = 360,000); in the data active means activity change below about -30%; further: on the % scale 0 is the no-effect control and ±100 the full control effect
Target sequence (P21728 whole entry, looked up): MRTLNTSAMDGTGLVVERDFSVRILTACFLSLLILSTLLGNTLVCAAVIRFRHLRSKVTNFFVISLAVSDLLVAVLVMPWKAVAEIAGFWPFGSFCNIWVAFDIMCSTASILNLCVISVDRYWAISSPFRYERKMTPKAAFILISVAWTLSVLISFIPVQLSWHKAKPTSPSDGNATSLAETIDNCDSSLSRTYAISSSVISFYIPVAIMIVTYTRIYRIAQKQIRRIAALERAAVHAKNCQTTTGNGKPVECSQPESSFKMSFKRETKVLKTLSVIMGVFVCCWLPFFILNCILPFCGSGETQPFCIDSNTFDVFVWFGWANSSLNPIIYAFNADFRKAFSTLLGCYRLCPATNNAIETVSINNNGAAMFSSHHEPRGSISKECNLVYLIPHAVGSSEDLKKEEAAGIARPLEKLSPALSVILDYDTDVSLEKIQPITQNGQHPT
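Tetracycline-induced HEK293 T-REx cells with force-coupled D1 receptor were loaded with a no-wash calcium dye. Compound was added after a 10 s baseline and read kinetically for 180 s; EC80 dopamine was then added and calcium flux followed another 180 s.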
D1 PAM – enhances dopamine response at the human D1 receptor; HEK293 TREx D1 cells, calcium flux, dopamine EC20 potentiation; AID 504651; actives 0.036% (n = 360,000); potentiation, % at 10 µM; in the data active means potentiation above about 30%; further: 0% is about no effect
D1 ag – human D1 receptor agonism; P21728; activation, % at 2 µM; actives 1% (n = 360,000); HEK293 T-REx D1 cells, calcium flux, agonist mode; in the data active means activation above about 30%; further: 0% is about no effect
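Agonism was scored from calcium flux recorded over 180 s (1 read/s) after pintool compound addition, following a 10-cycle baseline. Cells were inducible force-coupled HEK293 TREx D1, plated overnight at 30 C and loaded with no-wash calcium dye.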
Numbers without * were called inactive; ? = inconclusive; nt = not tested or not shown; ! = repeats disagree.

SMILES | DRD3 antagonist | D3 ag | D1 antagonist | D1 PAM | D1 ag
Cc1ccc(O)c(NC(=O)CSc2n[nH]c(C)c2[N+](=O)[O-])c1 | 17.8 | 18.0 | -33.6* | -7.1 | 16.1
CCN(CC)S(=O)(=O)c1cc([N+](=O)[O-])ccc1NNC(=O)Nc1ccccc1OC | -85.9* | -4.8 | 9.4 | 10.1 | 8.7
O=C(/C(=C/c1ccc(Cl)cc1)c1nc2ccccc2[nH]1)c1cccs1 | -65.2* | -14.1 | -4.4 | -5.0 | 7.6
O=C(c1ccco1)N1CCCC(N2CCN(c3cccc(C(F)(F)F)c3)CC2)C1 (centres undefined) | -65.5* | -18.4 | 8.5 | -1.1 | 0.9
C[C@@H](CO)NC(=O)[C@H]1O[C@@H](n2ccc(=O)[nH]c2=O)[C@H](O)[C@@H]1O | 9.2 | 7.9 | nt | nt | nt
S=C(NC1CCCC1)N1CCN(c2ccc(Cl)cc2)CC1 | -6.8 | -0.2 | -46.2* | -4.9 | 4.6
CN(C(=O)CSc1nc2ccccc2[nH]1)c1ccc(F)cc1 | nt | 2.7 | -38.2* | -6.8 | 0.3
CSCC[C@H](N)C(=O)N1CCC(C(=O)N[C@@H](C)C(=O)NCc2ccc(F)cc2)CC1 | 4.7 | 31.3* | -3.2 | -2.0 | 0.1
CN(C)CCNc1ncnc2oc(-c3ccccc3)c(-c3ccccc3)c12 | -60.7* | -14.6 | -4.3 | -4.6 | 2.3
CC(C)CC1C(C#N)=C(N)OC2=C1C(=O)CC(c1ccccc1)C2 (centres undefined) | -63.2* | -15.7 | 6.7 | 5.0 | 1.0
NC(=O)C1CCN(C(=O)Nc2csc3ccccc23)CC1 | -7.1 | 1.6 | -60.6* | 2.9 | 0.0
COc1ccc(OC)c(-n2c(C)ccc2-c2ccc(S(C)(=O)=O)cc2)c1 | -3.3 | 2.1 | -68.5* | -1.7 | 0.7
Cc1cc(C)c2c(=O)cc(C(=O)Nc3ccc(S(=O)(=O)Nc4onc(C)c4C)cc3)oc2c1 | nt | -20.8 | 2.1 | -0.3 | 2.2
Cc1cc(C)c(C#N)c(SCC2COc3ccccc3O2)n1 (centres undefined) | 16.3 | -3.1 | -5.1 | 1.3 | 37.6*
O=C1c2ccccc2S(=O)(=O)N1Cc1cccc(S(=O)(=O)N2CCOCC2)c1 | 22.4 | 7.5 | -21.5 | -9.4 | 7.5
N#C/C(=C/c1ccc(O)c(O)c1)C(=O)NCc1ccc(Cl)cc1 | -50.3* | -9.6 | -32.9* | nt | 78.7*
Cc1[nH][nH]c(=O)c1C(c1c(C)[nH][nH]c1=O)c1cn(Cc2ccc(F)cc2)c2ccccc12 | ? | -23.7 | -31.8* | -1.2 | -1.2
O=C(CS)Nc1ccccc1 | nt | -5.9 | nt | nt | nt
CCN1CCc2c(sc(NC(=O)c3ccc(C(=O)c4ccccc4)cc3)c2C(N)=O)C1 | -23.8 | -5.3 | -14.4 | -2.3 | 15.9
Cc1cccc(Nc2ccc(S(=O)(=O)N3CCOCC3)cc2[N+](=O)[O-])c1 | -15.3 | -7.2 | -25.5 | nt | 3.1
O=c1[nH]c(CN2CCN(c3ccc(O)cc3)CC2)nc2scc(-c3ccc(Cl)cc3)c12 | 21.4 | 98.4* | -33.0* | -8.8 | 0.7
CCCCCCCCCCCCN1[C@@H](CC(=O)O)c2cc(F)ccc2S1(=O)=O | 1.3 | 40.4* | nt | nt | nt
O[Si](CCCN1CCCCC1)(c1ccc(F)cc1)C1CCCCC1 (centres undefined) | -109.6* | -87.0 | 16.5 | -0.6 | 19.0
COC(=O)CN1C(=O)CSc2ccc(S(=O)(=O)Nc3cccc(Cl)c3C)cc21 | nt | 3.4 | -16.2 | 0.3 | -0.3
CCOc1ccc(C(=O)Nc2ccc(C(=O)OCc3cc(=O)n4c(C)csc4n3)cc2)cc1 | nt | 2.3 | -17.0 | -0.1 | 13.6
SMILES | DRD3 antagonist | D3 ag | D1 antagonist | D1 PAM | D1 ag
O=C(COc1ccc(Cl)cc1)N/N=C/CCc1ccccc1 | -60.0* | -4.0 | -4.1 | 0.8 | 2.1
CCCOc1ccc(-c2cccc(NS(=O)(=O)c3ccc(CC)cc3)c2)nn1 | nt | 7.5 | -3.2 | 0.2 | -0.1
CN(C)c1ccc(/C=C/C=C2/SC(=S)N(c3ccccc3)C2=O)cc1 | -66.6* | -9.7 | nt | nt | nt
Cc1cccc(CN2CCC(C(=O)Nc3cccc(-c4cccc(F)c4)c3)CC2)n1 | 10.7 | -14.0 | -13.6 | -4.5 | 11.1
NNC(=O)COc1ccc(-c2n[nH]c(C(F)(F)F)c2-c2ccc(Br)cc2)c(O)c1 | 9.8 | -1.8 | -37.3* | -7.6 | 38.9*
COC(=O)C1=C(C)N(Cc2ccccc2)C(=S)N[C@H]1CCc1ccccc1 | nt | nt | -6.0 | -0.3 | -0.9
OCCN1CCN(CC(O)COc2ccc(-c3ccccc3)cc2)CC1 (centres undefined) | -62.1* | 2.5 | -23.7 | -8.4 | 5.3
CC(=O)c1ccc(S(=O)(=O)N2CCN(C(=O)c3ccc(-n4cncn4)c([N+](=O)[O-])c3)CC2)cc1 | -16.3 | -11.5 | -50.2* | -3.0 | -0.1
COc1cc(Br)cc(/C=C/c2ccc3cccc(O)c3n2)c1O | -13.1 | -3.7 | -3.6 | 0.7 | 7.0
O=C(CSc1nc2ccccc2nc1Cc1ccccc1)N1CCc2ccccc21 | nt | -3.2 | 11.0 | -2.5 | 1.0
CC(=O)N1CC(C)Sc2ccc(S(=O)(=O)NCc3ccc(F)cc3)cc21 (centres undefined) | 8.9 | 3.4 | -37.3* | -2.4 | 11.3
Cc1ccc(Cl)cc1NC(=O)C(=O)NCC(c1cccnc1)N1CCc2ccccc21 (centres undefined) | nt | 8.5 | 48.4 | -2.6 | 1.8
Cc1cc(C)c2c(=O)n(CC(=O)NC3CCCC3)sc2n1 | -8.5 | -2.3 | 8.2 | 2.3 | 8.8
Cc1ccc(C)c(N2CCN(C(=O)c3ccc(-c4nc(COc5ccccc5)c(C)o4)cc3)CC2)c1 | nt | 5.6 | 8.8 | 1.1 | -0.9
c1ccc(CNCC2COc3ccccc3O2)cc1 (centres undefined) | 0.0 | 19.1 | 4.8 | -4.5 | 0.9
Cc1cc(OC2CCCCC2)nc(NCc2ccccc2)n1 | -0.5 | -7.2 | 15.1 | 7.0 | 2.4
CC1CCN(CCCCOc2ccccc2-c2ccccc2)CC1 | -99.4* | -37.8 | -59.2* | -6.3 | 19.6
Cn1c(SCC(=O)NCCC2=CCCCC2)nnc1C(F)(F)F | -70.0* | -5.0 | nt | nt | nt
CSc1ncccc1C(=O)NNC(=O)c1ccc(NS(=O)(=O)c2cccs2)cc1 | 0.4 | -0.2 | -45.2* | 5.3 | -0.3
CCN1CCN(C(=S)Nc2ccc3nc4n(c(=O)c3c2)CCCCC4)CC1 | 9.8 | -9.1 | -1.6 | -4.0 | 35.6*
CCOC(=O)CC(=O)CSc1nc2c(sc(=S)n2-c2ccccc2)c(=O)[nH]1 | 31.2 | 2.4 | -2.6 | -2.9 | 2.2
O=C(COc1ccccc1Cl)Nc1cc(-c2ccccc2F)nn1-c1ccccc1 | nt | -2.4 | 4.3 | 2.5 | 1.4
Cn1c(=O)c(-c2ccccc2)cc2ccccc21 | 3.9 | 47.0* | nt | nt | nt
CN(c1ccc(C(=O)Nc2ccccc2Sc2ccccc2)cc1)S(C)(=O)=O | -5.8 | 4.1 | -40.3* | -2.8 | 17.4
Cc1cc(C(C)(C)CC(C)(C)C)ccc1OCCOCC[N+](C)(C)Cc1ccccc1 | -20.2 | -13.1 | 7.9 | -1.4 | 100.6*
